Results on five molecules are retold here after PubChem BioAssay.

Activity calls are given as the source filed them.

Assay [1] has as its system Plasmodium falciparum Sir2 (PF13_0152, Sir2A). The assay can be described thus: Plasmodium falciparum Sir2A binding compounds – biochemical, small-molecule microarray, 635 nm fluorescence, primary screen (AID 1098).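 Note: score merges spot fluorescence intensity with its signal-to-noise ratio.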 The conditions noted are these: fluorescence 635 nm, higher = more signal.
Assay [2] in a line: probe aDKK1 binding to arrayed compounds – biochemical, biotinylated probe, 635/667 nm fluorescence, primary screen (AID 1099).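 Note: score merges 667nm spot fluorescence with signal to noise across triplicate slides.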 The following applies: small-molecule microarray, higher = more signal.
Assay [3] in a line: probe aCHRDL2 binding to arrayed compounds – biochemical, biotinylated probe, 635/667 nm fluorescence, primary screen (AID 1100). The following applies: small-molecule microarray, higher = more signal.
A short description of assay [4]: change in splice reporter luminescence, either direction, cell-based, HEK293, spliceosome inhibition project, primary screen (AID 1101).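 Note: HEK293 cells carrying a splicing-competent luciferase reporter gene; test concentration not given here.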 The following applies: HEK293 splicing luciferase reporter, 24 h, higher = more signal, called active from +8 up or from −8 down.
Assay [5] concerns the target Fibroblast growth factor 10 (Homo sapiens) (UniProt O15520). Nature of the assay: compounds binding fibroblast growth factor 10 – biochemical, small-molecule microarray, 635 nm fluorescence, primary screen (AID 1102). The conditions noted are these: FGF10 binding, fluorescence 635 nm, higher = more signal.
In assay [6] the test system is glycogen synthase kinase-3 (GSK3A per assay name; protocol says GSK3B). Nature of the assay: compounds binding glycogen synthase kinase-3 – biochemical, small-molecule microarray, 635 nm fluorescence, GSK3A, primary screen (AID 1103). Note: the record names both GSK3A and GSK3B. The conditions noted are these: fluorescence 635 nm, higher = more signal.
Assay [7] has as its target Epidermal growth factor receptor (Homo sapiens) (UniProt P00533). The assay can be described thus: compounds binding epidermal growth factor receptor – biochemical, small-molecule microarray, 635 nm fluorescence, primary screen (AID 1104).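 Note: score merges 667 nm emission intensity with spot signal to noise over triplicate slides.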 The conditions noted are these: EGFR binding, higher = more signal.
Assay [8] addresses Follistatin-related protein 3 (Homo sapiens) (UniProt O95633). Nature of the assay: compounds binding follistatin-related protein 3 – biochemical, small-molecule microarray, 635 nm fluorescence, primary screen (AID 1105).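 Note: score merges emission near 667 nm and signal to noise per printed spot across three slides.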 The conditions noted are these: FSTL3 binding, higher = more signal.
Assay [9] concerns the target Dickkopf-related protein 1 (Homo sapiens) (UniProt O94907). The assay can be described thus: small molecules binding DKK1 protein – biochemical, small-molecule microarray, 635 nm fluorescence scan, primary screen (AID 1106).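 Note: score merges emission near 667 nm with signal to noise over three replicate slides.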 The conditions noted are these: higher = more signal.
Assay [10] has as its system Inhibin beta A chain (activin A). Nature of the assay: small molecules binding activin A – biochemical, small-molecule microarray, 635 nm fluorescence scan, primary screen (AID 1107).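 Note: mouse activin A protein probed at 4.33 µg/mL on printed slides; score merges bound-protein fluorescence near 667 nm with spot signal-to-noise.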 The conditions noted are these: INHBA, higher = more signal.
Assay [11] has as its system Human papillomavirus type 1a protein E7 (residues 44-93). The assay can be described thus: small molecules binding HPV E7 44-93 – biochemical, small-molecule microarray, residues 44-93, 635 nm fluorescence, primary screen (AID 1108).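 Note: E7 fragment applied at 1 µg/mL in TBST for 1 h at 4 C; score combines spot fluorescence with its signal to noise ratio.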 The following applies: fluorescence 635 nm, higher = more signal.
Assay [12] in a line: hepatitis C replication reporter changes, two-sided – Huh7 cells, luciferase reporter, HCV replication inhibitor project, primary screen (AID 1109).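 Note: huh7 hepatoma cells harbouring a luciferase neomycin HCV replicon reporter; luciferase luminescence as measure of HCV replicon replication; test concentration not given here.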 The conditions noted are these: Huh7 HCV replicon luciferase reporter, 48 h; higher = more signal.
The target in assay [13] is Left-right determination factor 2 (Homo sapiens) (UniProt O00292). The assay can be described thus: small molecules binding LEFTY2 protein – biochemical, small-molecule microarray, 635 nm fluorescence scan, primary screen (AID 1110). The conditions noted are these: higher = more signal.
Chain of Left-right determination factor 2 (Homo sapiens) (O00292 whole entry, looked up): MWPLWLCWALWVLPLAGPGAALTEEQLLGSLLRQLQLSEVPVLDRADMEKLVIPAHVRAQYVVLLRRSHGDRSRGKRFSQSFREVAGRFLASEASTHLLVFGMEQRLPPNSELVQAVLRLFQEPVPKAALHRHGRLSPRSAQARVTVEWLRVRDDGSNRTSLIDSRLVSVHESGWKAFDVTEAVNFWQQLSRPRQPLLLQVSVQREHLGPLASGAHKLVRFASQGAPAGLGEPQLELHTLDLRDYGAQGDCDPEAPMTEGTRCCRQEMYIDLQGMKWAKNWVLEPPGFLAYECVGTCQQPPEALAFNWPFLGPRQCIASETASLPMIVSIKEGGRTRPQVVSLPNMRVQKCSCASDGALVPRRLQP
The target of assay [14] is Calmodulin-1 (Homo sapiens) (UniProt P0DP23). Nature of the assay: small molecules binding calmodulin-1 with EGTA – biochemical, small-molecule microarray, Cy5-labelled CALM1, profiling panel (AID 1111).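 Note: labelled calmodulin applied in Tris saline Tween buffer holding calcium plus EGTA and DTT.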 The conditions noted are these: Cy5-CALM1 binding fluorescence, higher = more signal.
The target is the same in assay [15]. The assay can be described thus: small molecules binding Ca-loaded calmodulin-1 – biochemical, small-molecule microarray, Cy5-labelled CALM1, plus calcium, artefact control for SMM control-protein annotation, profiling panel (AID 1112).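 Note: score merges spot fluorescence with signal to noise from triplicate slides.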 The conditions noted are these: Cy5-CALM1 binding fluorescence, higher = more signal.
Assay [16] is described as follows: probe aWnt5a binding to arrayed compounds – biochemical, biotinylated probe, 635/667 nm fluorescence, primary screen (AID 1113).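 Note: score merges 667 nm fluorescence intensity with signal-to-noise per printed feature.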 The following applies: small-molecule microarray, higher = more signal.
Assay [17] can be described thus: probe aShh binding to arrayed compounds – biochemical, biotinylated probe, 635/667 nm fluorescence, primary screen (AID 1114).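 Note: probe is biotin-labelled aShh protein from a stem cell growth factor screen; measures binding of labelled protein to compounds printed on the slide; score merges feature fluorescence at 667 nm with signal-to-noise.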 The conditions noted are these: small-molecule microarray, higher = more signal.
Assay [18] in a line: probe aNog binding to arrayed compounds – biochemical, biotinylated probe, 635/667 nm fluorescence, primary screen (AID 1115).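 Note: probe is biotinylated aNog protein used at 0.15 µg/mL for 1 h at 4 C; z-score combines 667 nm fluorescence of each spot with its signal to noise.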 The following applies: small-molecule microarray, higher = more signal.
Assay [19] has as its target Torsin-1A-interacting protein 1 (Homo sapiens) (UniProt Q5JTV8). The assay can be described thus: compound microarray binding of lysate hLAP1 – cell lysate, small-molecule microarray, COS7 lysate, 635/667 nm fluorescence, primary screen (AID 1116). The following applies: 635 nm fluorescence, higher = more signal.
Assay [20] deals with Alpha-bungarotoxin (Bungarus multicinctus) (UniProt P60615). Nature of the assay: compounds binding labelled alpha-BTX control protein – biochemical, small-molecule microarray, Alexa647 label, 635/667 nm fluorescence, artefact control for SMM control protein annotation, profiling panel (AID 1117). The conditions noted are these: alpha-BTX-A647 binding fluorescence, higher = more signal.
Chain of Alpha-bungarotoxin (Bungarus multicinctus) (P60615 whole entry, looked up): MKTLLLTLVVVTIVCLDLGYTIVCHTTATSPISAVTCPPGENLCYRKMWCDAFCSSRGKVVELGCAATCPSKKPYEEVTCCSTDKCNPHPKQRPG

Chain of Follistatin-related protein 3 (Homo sapiens) (O95633 whole entry, looked up): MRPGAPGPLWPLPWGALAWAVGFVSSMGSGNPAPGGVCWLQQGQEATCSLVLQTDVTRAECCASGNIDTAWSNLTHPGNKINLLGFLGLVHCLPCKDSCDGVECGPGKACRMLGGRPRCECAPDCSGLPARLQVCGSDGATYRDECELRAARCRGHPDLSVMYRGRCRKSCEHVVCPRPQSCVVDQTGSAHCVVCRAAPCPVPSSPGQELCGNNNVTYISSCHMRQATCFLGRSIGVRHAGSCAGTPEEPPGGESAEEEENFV
Chain of Torsin-1A-interacting protein 1 (Homo sapiens) (Q5JTV8 whole entry, looked up): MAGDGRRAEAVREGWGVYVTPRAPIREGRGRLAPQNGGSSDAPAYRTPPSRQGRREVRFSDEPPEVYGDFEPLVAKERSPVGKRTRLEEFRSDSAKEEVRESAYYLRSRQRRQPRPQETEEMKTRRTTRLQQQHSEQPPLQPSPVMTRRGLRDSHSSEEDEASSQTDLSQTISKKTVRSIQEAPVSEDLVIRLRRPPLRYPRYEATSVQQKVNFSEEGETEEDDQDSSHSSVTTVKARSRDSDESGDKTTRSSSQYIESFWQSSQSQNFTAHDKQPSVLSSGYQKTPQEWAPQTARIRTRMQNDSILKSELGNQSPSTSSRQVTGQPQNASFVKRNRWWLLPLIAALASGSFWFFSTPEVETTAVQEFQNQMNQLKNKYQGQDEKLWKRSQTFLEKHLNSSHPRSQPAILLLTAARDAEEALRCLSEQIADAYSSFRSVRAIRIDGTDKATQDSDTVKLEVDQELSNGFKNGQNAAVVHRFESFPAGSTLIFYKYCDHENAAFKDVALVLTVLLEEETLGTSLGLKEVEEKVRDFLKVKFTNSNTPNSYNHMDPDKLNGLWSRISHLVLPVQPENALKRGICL
Chain of Epidermal growth factor receptor (Homo sapiens) (P00533 whole entry, looked up): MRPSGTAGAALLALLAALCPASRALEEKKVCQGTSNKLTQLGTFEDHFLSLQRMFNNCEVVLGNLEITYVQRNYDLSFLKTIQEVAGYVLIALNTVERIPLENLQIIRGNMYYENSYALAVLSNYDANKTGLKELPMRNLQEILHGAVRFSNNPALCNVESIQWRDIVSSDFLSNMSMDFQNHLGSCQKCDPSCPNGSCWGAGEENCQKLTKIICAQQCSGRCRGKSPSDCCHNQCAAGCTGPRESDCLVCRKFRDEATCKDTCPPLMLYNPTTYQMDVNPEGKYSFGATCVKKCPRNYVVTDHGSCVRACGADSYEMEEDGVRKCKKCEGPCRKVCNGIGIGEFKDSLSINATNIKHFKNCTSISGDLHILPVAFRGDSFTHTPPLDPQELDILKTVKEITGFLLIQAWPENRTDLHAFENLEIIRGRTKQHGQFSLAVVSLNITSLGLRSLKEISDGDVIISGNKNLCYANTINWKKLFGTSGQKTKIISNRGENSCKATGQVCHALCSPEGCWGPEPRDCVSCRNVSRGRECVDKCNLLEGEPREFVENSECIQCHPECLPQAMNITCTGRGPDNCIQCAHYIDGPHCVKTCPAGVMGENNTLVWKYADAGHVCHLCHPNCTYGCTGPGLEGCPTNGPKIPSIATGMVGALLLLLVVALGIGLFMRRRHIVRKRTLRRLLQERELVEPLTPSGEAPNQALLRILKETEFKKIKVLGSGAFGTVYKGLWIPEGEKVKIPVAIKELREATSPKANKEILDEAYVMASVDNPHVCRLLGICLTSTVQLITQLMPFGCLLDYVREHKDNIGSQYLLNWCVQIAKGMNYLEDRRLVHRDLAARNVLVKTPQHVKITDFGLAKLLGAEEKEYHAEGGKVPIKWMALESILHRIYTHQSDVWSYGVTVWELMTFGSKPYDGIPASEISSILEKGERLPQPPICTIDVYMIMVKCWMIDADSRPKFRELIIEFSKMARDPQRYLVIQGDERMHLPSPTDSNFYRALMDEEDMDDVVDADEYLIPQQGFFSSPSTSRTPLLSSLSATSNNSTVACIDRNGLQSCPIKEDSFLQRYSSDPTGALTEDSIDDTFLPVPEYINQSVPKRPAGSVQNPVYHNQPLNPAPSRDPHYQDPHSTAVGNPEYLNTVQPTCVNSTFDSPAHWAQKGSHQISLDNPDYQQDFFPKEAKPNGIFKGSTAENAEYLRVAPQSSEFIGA
Chain of Dickkopf-related protein 1 (Homo sapiens) (O94907 whole entry, looked up): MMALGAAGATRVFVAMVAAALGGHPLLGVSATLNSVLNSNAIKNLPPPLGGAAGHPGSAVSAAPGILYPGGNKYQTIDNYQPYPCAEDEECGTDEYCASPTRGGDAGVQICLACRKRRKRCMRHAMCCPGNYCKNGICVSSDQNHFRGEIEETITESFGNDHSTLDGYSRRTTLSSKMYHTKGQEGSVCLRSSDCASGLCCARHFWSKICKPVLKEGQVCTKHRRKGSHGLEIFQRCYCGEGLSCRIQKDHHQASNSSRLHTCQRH
Chain of Fibroblast growth factor 10 (Homo sapiens) (O15520 whole entry, looked up): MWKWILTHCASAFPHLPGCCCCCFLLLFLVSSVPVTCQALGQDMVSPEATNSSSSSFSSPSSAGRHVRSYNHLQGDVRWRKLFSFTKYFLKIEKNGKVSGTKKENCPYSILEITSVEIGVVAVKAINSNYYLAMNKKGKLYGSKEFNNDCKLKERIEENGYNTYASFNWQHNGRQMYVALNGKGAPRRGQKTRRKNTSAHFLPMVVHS

Consider `COC(=O)C1=CC(c2ccc(CO)cc2)=CC(c2cccs2)N(C)C=C1C(=O)OC` (stereo not given), for which the composite z-score in assay [1] was 1.52; in assay [2], 0.772; in [3], 1.13; in assay [5], -0.0489; in assay [6] it was -0.57; in assay [7], -0.407. Moreover, the composite z-score in [8] was 0.409; in assay [9], -0.813; in [10], 1.46; in [11], -0.526; in assay [13], -0.76; in assay [14] it was 1.36. In addition, the composite z-score is 0.774 in assay [15]; -0.096 in assay [16]; 0.138 in assay [17]; 0.603 in assay [18]; 0.107 in [19]; 0.765 in [20]. In addition, the z-score in assay [4] was -1.77 (inactive); in assay [12], -0.176.

On to `C=C(COC)C(=O)CC[C@H](OC(=O)c1ccccc1-c1ccccc1C(=O)O)c1ccccc1OCCO`, for which the composite z-score is 1.52 in assay [1]; -0.227 in [2]; -0.053 in [3]; 0.595 in assay [5]; 0.264 in assay [6]; -0.124 in assay [7]. Moreover, the composite z-score was 0.159 in [8]; 0.307 in assay [9]; 1.1 in assay [10]; -0.15 in [11]; 0.273 in assay [13]; 0.209 in assay [14]. Besides, the composite z-score in assay [15] is -0.749; in assay [16], -0.118; in [17], 0.267; in assay [18], 0.0707; in [19] it was 0.423; in assay [20] it was 0.737. Besides, the results for the z-score in assay [4] and in [12] were -0.51 (inactive) and -1.46, respectively.

In the case of `COCCOC(=O)N1C(=O)[C@@]2(c3cc(C#CCNC(N)=O)ccc31)[C@H](C(=O)NC[C@H](O)c1ccccc1)[C@H]1C(=O)O[C@H](c3ccccc3)[C@H](c3ccccc3)N1[C@@H]2c1ccc(O)cc1`, the composite z-score in assay [1] was 1.54; in [2], 0.347; in [3], 0.925; in [5], 0.477; in assay [6], 0.0604; in assay [7], -0.0057. For the same molecule, the composite z-score in assay [8] was 0.683; in [9], -0.347; in assay [10], 0.7; in assay [11], 0.515; in [13], 0.0741; in [14] it was 1.01. The composite z-score was 0.571 in assay [15]; -0.0203 in [16]; -0.152 in assay [17]; -0.122 in assay [18]; 0.138 in assay [19]; 1.04 in [20]. For the same molecule, the z-score was 0.012 (inactive) in [4] and -0.249 in assay [12].

Consider `CC(C)(C)OC(=O)CC[C@@]1(C(=O)NCc2ccccc2)N=C(c2ccc(OCCCO)cc2)O[C@@H]1c1ccccc1CN=[N+]=[N-]`, for which the composite z-score in assay [1] turned out to be 1.08; in assay [2], 1.06; in assay [3], 0.997; in [5], 1.16; in assay [6] it was 1.3; in assay [7] it was 0.0887. Further, the composite z-score in assay [8] is 0.622; in [9] it was 0.11; in assay [10] it was 0.664; in [11], -0.179; in assay [13], 0.0022; in assay [14], 1.61. Besides, the composite z-score is 0.605 in [15]; 0.164 in assay [16]; -0.0446 in assay [17]; 0.799 in assay [18]; 0.487 in assay [19]; 1.55 in [20]. Besides, the z-score is 0.014 (inactive) in assay [4] and -2.28 in assay [12].

Consider `Cc1ccc(S[C@]2(C(=O)NCC(C)C)CC(=O)N(C(C)C)[C@@H]2c2ccc(CO)cc2)cc1`, for which the composite z-score in [1] is 0.0739; in assay [2], 0.457; in assay [3] it was 0.696; in assay [5] it was -0.475; in assay [6], -0.771; in assay [7] it was -0.33. In addition, the composite z-score was -0.196 in assay [8]; -0.574 in [9]; 0.727 in [10]; -0.962 in assay [11]; -0.594 in assay [13]; -0.886 in [14]. Also, the composite z-score was 0.134 in [15]; -0.124 in [16]; -0.137 in assay [17]; -0.163 in assay [18]; 0.623 in assay [19]; -1.11 in assay [20]. Besides, the z-score in assay [4] is -0.982 (inactive); in assay [12], -0.725.
